Results reported in the supplement of paper PMC10849652.
Targets with a hit are over-represented here; the source holds about 7,900 in all. About 0.6% of all pairs of compound and target were hits.

Compound: C1=CC=C2C(=C1)C3=NNC4=CC=CC(=C43)C2=O
Experiment: log2 fold change, soluble protein after heating vs DMSO (PISA); higher = thermal stabilisation; K562 cells, 10 uM, 30 min; active = over 0.2 and 3.5 SD of the protein, either way, in both replicates (recomputed)
Outline: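 Quantification of soluble protein used TMTpro 16plex LC-MS/MS, with channel sums equalised. Samples were the supernatant after 21,000xg for 90 min of pooled aliquots from K562 cells (2×10^6 cells/mL) treated with 10 μM compound for 30 min, heated for 3 min over 48°C-58°C, and extracted in PBS with 0.5% NP-40 at 4°C. Values, from duplicates, describe thermal stability against control samples on a log2 fold-change scale.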

Chain of UniProt Q5JUR7 (Q5JUR7 whole entry, looked up): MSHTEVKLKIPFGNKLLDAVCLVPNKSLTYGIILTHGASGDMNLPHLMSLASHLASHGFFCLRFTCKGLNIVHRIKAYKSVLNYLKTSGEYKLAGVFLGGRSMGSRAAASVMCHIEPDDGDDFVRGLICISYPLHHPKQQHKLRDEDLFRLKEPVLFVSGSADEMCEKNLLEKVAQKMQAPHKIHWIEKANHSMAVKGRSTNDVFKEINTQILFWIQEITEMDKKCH
Chain of UniProt Q15005 (Q15005 whole entry, looked up): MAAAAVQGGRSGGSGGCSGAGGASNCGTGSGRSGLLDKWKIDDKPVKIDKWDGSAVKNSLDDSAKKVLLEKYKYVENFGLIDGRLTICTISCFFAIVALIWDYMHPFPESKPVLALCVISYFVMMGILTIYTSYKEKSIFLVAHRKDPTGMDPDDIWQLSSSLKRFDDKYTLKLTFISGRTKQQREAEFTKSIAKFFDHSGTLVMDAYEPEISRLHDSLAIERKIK
Chain of UniProt Q96DW6 (Q96DW6 whole entry, looked up): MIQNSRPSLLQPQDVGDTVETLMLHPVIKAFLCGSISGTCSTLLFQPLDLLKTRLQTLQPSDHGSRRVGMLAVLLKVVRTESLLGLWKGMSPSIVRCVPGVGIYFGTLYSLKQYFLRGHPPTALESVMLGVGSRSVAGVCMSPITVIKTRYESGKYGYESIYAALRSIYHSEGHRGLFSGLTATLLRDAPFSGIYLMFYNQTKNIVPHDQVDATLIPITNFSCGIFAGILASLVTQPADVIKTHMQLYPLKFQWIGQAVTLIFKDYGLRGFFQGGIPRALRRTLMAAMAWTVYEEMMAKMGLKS
Chain of UniProt Q92797 (Q92797 whole entry, looked up): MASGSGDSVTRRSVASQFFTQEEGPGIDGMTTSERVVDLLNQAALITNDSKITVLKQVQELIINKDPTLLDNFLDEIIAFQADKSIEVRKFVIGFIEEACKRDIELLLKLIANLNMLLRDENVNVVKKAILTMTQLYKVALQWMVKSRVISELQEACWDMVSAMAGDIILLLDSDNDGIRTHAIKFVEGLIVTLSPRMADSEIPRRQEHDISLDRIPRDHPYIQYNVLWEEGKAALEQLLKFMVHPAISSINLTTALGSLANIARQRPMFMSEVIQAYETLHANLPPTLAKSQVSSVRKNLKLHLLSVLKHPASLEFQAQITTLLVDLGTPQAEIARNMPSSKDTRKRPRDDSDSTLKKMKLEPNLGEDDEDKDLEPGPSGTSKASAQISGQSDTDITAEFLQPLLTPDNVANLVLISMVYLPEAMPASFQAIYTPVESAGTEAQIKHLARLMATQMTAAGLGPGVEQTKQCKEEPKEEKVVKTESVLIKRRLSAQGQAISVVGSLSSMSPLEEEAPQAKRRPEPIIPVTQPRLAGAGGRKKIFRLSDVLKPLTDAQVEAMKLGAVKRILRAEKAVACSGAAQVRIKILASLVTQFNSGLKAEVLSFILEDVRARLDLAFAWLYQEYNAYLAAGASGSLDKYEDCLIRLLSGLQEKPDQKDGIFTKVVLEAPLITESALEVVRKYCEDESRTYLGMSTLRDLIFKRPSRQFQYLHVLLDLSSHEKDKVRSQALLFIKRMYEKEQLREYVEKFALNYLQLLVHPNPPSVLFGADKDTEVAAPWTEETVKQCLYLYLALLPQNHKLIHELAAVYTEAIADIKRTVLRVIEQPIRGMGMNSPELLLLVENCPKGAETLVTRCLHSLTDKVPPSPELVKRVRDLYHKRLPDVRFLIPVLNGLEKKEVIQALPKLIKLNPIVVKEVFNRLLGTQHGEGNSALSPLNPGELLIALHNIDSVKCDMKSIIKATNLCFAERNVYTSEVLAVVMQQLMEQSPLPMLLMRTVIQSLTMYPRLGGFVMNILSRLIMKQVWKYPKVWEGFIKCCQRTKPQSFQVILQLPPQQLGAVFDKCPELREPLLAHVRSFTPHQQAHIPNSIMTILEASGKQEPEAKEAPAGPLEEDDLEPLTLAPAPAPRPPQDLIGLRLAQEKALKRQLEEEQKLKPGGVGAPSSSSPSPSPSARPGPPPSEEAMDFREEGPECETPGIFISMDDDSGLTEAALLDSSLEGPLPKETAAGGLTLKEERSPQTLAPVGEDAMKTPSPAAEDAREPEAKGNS
Chain of UniProt Q9BTW9 (Q9BTW9 whole entry, looked up): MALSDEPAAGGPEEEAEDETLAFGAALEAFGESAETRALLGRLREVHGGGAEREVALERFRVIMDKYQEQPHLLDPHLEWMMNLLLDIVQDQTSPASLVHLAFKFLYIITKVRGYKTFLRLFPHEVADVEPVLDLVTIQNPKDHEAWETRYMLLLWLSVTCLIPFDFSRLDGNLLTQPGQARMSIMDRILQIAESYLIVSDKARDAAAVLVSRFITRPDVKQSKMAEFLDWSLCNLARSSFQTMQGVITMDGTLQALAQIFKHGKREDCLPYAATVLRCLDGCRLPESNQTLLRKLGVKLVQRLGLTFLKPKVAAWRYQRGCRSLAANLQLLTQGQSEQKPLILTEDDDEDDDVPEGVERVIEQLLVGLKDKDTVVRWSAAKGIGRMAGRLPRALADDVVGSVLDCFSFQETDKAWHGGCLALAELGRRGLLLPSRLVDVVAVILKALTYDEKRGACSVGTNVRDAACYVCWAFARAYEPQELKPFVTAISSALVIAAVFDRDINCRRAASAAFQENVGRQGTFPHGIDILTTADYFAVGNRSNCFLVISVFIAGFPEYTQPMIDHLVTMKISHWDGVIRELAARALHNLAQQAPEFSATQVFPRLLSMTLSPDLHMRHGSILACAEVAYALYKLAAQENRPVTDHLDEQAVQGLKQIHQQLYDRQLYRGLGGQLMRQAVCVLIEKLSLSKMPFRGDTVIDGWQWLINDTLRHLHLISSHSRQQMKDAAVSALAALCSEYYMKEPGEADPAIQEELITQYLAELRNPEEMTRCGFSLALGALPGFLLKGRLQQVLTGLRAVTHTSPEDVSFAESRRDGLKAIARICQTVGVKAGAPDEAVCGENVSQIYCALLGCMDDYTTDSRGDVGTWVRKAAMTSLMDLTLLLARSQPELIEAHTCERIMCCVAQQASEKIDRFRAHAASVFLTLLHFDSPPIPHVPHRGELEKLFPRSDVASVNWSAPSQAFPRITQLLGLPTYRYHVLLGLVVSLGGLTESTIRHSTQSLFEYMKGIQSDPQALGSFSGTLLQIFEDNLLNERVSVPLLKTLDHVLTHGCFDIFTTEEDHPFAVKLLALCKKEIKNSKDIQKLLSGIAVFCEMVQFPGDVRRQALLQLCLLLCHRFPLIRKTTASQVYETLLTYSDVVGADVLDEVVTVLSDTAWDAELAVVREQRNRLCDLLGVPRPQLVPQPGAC
Chain of UniProt P27105 (P27105 whole entry, looked up): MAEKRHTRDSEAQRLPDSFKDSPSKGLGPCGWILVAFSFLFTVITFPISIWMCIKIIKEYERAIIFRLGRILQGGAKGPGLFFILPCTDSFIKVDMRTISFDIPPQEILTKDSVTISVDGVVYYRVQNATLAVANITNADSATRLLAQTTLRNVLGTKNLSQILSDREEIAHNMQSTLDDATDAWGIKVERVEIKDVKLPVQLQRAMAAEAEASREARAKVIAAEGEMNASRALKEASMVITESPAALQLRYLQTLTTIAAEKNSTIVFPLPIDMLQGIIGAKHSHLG
Chain of UniProt P35270 (P35270 whole entry, looked up): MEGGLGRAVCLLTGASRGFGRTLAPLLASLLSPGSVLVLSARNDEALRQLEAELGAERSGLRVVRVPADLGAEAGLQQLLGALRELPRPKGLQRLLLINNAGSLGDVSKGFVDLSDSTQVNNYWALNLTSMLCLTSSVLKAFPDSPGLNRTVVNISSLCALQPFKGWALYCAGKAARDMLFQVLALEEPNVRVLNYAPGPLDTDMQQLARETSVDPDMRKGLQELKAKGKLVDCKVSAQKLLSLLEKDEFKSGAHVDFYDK
Chain of UniProt Q02447 (Q02447 whole entry, looked up): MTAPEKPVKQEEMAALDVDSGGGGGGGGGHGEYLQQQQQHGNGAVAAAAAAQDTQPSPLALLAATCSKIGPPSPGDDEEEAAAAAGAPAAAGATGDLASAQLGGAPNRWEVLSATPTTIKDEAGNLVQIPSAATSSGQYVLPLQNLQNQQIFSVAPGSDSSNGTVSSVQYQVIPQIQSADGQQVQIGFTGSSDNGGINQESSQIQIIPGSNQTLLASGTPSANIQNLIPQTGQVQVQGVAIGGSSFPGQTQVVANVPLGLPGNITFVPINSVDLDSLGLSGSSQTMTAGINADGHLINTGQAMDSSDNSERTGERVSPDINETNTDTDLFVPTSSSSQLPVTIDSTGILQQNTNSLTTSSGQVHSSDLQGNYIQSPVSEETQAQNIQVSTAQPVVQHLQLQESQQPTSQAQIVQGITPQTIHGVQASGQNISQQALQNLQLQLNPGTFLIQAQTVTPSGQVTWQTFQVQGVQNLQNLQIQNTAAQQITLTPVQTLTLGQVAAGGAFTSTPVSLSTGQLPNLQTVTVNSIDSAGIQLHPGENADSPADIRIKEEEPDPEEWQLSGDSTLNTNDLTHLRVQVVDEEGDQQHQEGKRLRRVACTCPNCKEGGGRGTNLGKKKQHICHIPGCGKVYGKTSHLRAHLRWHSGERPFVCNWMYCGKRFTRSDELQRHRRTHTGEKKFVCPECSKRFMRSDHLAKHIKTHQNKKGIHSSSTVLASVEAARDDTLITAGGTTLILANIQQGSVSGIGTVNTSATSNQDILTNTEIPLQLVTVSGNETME
Chain of UniProt Q9Y5L4 (Q9Y5L4 whole entry, looked up): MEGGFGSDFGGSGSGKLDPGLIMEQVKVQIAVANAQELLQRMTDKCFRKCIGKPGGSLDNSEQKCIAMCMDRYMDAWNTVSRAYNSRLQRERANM
Chain of UniProt O00193 (O00193 whole entry, looked up): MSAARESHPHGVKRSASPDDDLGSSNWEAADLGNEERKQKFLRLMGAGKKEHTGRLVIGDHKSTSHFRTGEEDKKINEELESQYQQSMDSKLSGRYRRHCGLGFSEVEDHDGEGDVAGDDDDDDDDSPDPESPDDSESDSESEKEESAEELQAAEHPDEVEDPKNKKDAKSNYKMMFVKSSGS
Chain of UniProt P62318 (P62318 whole entry, looked up): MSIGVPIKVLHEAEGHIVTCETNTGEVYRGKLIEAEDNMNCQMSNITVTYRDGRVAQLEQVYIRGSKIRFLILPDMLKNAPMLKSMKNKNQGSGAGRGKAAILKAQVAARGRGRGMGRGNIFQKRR

log2 fold change, inactive:
TIMM13 (UniProt Q9Y5L4) -0.005
SLC25A38 (UniProt Q96DW6) 0.005
SMARCA5 (UniProt O60264) -0.103
TEX30 (UniProt Q5JUR7) 0.046
SMG1 (UniProt Q96Q15) 0.049
SNRPD3 (UniProt P62318) -0.076
SUPT5H (UniProt O00267) 0.006
SPAST (UniProt Q9UBP0) 0.064
TBCD (UniProt Q9BTW9) -0.01
SMAP (UniProt O00193) 0.015
SPR (UniProt P35270) 0.096
TAOK3 (UniProt Q9H2K8) -0.007
SP3 (UniProt Q02447) -0.066
STOM (UniProt P27105) -0.038
TJP1 (UniProt Q07157) -0.029
SLC30A10 (UniProt Q6XR72) -0.003
SPCS2 (UniProt Q15005) -0.08
TM9SF4 (UniProt Q92544) 0.038
STAT5B (UniProt P51692) -0.061
SRSF10 (UniProt O75494) -0.022
SNX12 isoform 1 (UniProt Q9UMY4) -0.064
TBC1D15 isoform 3 (UniProt Q8TC07) -0.035
SYMPK (UniProt Q92797) -0.065
